According to ChEMBL document CHEMBL1961873, “Compounds: GSK PKIS; Assays: Nanosyn kinase panel” (2012):

Tests used:
[1] = target: Sphingosine kinase 1 (Homo sapiens) (UniProt Q9NYA1); conditions: at 1 µM;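 also: mean SPHK1 inhibition value reported from the GSK PKIS kinase panel screen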
[2] = target: T1, Sphingosine kinase 2 (Homo sapiens) (UniProt Q9NRA0); conditions: at 0.1 µM
T1 sequence (whole entry): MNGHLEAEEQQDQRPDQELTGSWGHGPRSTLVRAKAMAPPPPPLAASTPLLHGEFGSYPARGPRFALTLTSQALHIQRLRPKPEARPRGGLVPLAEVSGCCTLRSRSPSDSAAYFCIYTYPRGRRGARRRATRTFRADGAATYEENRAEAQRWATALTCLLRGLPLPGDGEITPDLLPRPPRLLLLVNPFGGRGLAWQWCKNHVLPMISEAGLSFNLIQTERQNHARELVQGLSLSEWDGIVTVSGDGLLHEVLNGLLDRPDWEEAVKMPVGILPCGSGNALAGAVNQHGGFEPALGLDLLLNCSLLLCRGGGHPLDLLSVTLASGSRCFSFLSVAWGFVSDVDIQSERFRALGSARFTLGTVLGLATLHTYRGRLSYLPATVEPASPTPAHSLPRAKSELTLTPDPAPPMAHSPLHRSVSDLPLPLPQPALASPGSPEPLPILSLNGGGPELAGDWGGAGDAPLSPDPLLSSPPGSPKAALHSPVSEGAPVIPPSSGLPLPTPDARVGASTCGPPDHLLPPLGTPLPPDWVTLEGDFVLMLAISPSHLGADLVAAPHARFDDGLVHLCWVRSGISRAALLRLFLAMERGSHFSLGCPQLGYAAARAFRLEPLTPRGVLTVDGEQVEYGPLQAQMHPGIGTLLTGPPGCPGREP

[3] = target: T1, Sphingosine kinase 2 (Homo sapiens); conditions: at 1 µM
[4] = target: Casein kinase II subunit alpha (Homo sapiens) (UniProt P68400); conditions: at 0.1 µM
[5] = target: Casein kinase II subunit alpha (Homo sapiens) (UniProt P68400); conditions: at 1 µM
[6] = target: T2, Inhibitor of nuclear factor kappa-B kinase subunit alpha (Homo sapiens) (UniProt O15111); conditions: at 0.1 µM
T2 sequence (whole entry): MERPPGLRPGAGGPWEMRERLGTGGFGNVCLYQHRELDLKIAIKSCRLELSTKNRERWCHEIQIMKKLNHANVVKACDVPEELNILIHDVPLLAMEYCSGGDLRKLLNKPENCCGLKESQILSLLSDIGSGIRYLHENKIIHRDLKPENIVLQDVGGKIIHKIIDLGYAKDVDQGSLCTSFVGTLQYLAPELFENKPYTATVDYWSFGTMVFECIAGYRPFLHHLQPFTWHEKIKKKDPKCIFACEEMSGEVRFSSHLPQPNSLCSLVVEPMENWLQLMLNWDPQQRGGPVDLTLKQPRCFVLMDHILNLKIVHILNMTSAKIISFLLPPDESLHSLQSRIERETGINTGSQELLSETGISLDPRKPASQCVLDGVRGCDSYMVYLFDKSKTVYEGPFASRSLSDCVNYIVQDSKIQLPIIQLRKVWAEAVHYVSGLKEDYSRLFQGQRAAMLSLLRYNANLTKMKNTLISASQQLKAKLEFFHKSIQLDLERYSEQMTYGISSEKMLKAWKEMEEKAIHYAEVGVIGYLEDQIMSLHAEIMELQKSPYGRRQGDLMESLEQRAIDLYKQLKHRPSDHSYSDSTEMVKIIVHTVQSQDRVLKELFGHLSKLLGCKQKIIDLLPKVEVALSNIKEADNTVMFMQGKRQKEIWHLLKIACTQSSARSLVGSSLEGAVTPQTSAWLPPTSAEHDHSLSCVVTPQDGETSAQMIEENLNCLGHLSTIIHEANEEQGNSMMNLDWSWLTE

[7] = target: T2, Inhibitor of nuclear factor kappa-B kinase subunit alpha (Homo sapiens); conditions: at 1 µM
[8] = target: T3, Inhibitor of nuclear factor kappa-B kinase subunit beta (Homo sapiens) (UniProt O14920); conditions: at 0.1 µM
T3 sequence (whole entry): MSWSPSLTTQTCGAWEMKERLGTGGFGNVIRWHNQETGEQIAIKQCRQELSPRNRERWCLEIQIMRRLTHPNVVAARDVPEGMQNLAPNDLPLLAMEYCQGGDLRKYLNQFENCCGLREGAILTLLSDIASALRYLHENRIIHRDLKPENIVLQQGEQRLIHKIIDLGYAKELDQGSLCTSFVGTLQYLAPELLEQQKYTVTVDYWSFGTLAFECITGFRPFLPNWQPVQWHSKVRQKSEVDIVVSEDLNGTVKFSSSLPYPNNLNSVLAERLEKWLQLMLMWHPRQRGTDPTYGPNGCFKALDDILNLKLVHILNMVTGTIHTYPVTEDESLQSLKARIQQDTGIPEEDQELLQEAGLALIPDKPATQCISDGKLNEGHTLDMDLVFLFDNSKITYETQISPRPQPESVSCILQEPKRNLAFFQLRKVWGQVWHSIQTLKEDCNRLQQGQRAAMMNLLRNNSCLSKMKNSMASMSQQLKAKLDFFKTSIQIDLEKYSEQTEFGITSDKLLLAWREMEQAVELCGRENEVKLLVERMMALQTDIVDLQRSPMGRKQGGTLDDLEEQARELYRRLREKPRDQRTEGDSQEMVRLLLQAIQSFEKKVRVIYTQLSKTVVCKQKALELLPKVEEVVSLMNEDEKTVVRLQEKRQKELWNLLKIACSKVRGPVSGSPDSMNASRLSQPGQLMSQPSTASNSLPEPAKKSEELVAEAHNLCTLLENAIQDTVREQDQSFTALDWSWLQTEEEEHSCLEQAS

[9] = target: T3, Inhibitor of nuclear factor kappa-B kinase subunit beta (Homo sapiens); conditions: at 1 µM
[10] = target: T4, Inhibitor of nuclear factor kappa-B kinase subunit epsilon (Homo sapiens) (UniProt Q14164); conditions: at 0.1 µM
T4 sequence (whole entry): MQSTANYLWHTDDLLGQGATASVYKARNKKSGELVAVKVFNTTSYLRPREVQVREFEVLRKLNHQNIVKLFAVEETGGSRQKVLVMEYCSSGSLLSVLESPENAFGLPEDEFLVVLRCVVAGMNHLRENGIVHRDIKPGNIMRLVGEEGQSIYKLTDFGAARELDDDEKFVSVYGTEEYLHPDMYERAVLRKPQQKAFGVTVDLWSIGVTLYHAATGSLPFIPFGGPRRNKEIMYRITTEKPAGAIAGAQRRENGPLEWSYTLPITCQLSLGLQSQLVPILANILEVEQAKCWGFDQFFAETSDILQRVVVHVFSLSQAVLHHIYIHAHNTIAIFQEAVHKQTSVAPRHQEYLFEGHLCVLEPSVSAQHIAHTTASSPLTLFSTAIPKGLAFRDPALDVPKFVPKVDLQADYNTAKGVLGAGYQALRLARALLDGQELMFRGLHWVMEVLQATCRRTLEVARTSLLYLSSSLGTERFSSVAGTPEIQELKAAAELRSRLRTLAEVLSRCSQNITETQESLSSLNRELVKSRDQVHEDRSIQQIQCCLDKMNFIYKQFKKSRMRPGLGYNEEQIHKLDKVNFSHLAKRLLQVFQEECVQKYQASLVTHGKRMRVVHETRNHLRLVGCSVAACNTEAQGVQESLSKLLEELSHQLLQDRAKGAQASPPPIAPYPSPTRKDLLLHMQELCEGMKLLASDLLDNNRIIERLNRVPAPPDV

[11] = target: T4, Inhibitor of nuclear factor kappa-B kinase subunit epsilon (Homo sapiens); conditions: at 1 µM
[12] = target: T5, Serine/threonine-protein kinase Nek1 (Homo sapiens) (UniProt Q96PY6); conditions: at 0.1 µM
T5 sequence (whole entry): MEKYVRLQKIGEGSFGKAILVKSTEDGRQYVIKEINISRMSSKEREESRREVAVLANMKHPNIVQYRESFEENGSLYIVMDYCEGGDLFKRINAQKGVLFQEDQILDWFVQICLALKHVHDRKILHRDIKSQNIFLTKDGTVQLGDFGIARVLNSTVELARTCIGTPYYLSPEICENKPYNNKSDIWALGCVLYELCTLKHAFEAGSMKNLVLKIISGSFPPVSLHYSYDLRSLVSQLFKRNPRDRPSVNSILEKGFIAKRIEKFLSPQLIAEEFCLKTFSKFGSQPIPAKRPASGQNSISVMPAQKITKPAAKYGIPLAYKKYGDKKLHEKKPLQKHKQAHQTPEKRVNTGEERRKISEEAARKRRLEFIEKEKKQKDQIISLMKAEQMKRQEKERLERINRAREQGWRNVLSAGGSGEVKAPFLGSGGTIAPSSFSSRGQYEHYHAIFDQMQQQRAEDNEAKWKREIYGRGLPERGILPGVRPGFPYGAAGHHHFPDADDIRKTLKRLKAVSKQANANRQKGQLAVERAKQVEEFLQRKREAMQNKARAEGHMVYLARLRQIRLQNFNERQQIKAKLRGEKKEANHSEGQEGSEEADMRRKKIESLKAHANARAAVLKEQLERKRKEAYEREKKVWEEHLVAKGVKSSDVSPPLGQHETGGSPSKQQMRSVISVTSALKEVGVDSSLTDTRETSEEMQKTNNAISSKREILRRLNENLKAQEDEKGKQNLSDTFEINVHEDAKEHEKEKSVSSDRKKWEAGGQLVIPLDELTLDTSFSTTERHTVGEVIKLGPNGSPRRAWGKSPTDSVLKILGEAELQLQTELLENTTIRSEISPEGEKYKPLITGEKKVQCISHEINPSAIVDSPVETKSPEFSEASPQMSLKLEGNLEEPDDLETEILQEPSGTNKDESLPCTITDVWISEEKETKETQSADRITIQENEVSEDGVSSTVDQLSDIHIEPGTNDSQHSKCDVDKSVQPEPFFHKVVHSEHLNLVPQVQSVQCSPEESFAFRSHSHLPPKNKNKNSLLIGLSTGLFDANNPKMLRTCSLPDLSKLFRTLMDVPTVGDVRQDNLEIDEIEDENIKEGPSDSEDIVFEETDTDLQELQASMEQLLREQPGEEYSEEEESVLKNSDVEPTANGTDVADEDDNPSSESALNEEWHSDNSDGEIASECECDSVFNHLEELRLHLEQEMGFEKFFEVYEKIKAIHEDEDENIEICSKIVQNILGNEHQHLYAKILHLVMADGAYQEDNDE

[13] = target: T5, Serine/threonine-protein kinase Nek1 (Homo sapiens); conditions: at 1 µM
[14] = target: T6, Serine/threonine-protein kinase Nek2 (Homo sapiens) (UniProt P51955); conditions: at 0.1 µM
T6 sequence (whole entry): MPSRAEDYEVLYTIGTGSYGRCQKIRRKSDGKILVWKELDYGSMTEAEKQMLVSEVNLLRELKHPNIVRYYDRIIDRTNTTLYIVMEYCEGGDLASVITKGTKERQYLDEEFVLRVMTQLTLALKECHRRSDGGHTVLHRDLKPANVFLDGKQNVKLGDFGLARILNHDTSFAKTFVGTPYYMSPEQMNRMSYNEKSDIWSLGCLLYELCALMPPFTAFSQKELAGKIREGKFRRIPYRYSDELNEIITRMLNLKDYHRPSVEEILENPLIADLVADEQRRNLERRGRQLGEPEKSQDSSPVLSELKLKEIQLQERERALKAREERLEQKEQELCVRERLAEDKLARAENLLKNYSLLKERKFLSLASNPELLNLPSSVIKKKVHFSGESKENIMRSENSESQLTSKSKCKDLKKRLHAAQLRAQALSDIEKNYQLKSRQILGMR

[15] = target: T6, Serine/threonine-protein kinase Nek2 (Homo sapiens); conditions: at 1 µM
[16] = target: Serine/threonine-protein kinase Nek6 (Homo sapiens) (UniProt Q9HC98); conditions: at 0.1 µM
[17] = target: Serine/threonine-protein kinase Nek6 (Homo sapiens) (UniProt Q9HC98); conditions: at 1 µM
[18] = target: Serine/threonine-protein kinase Nek7 (Homo sapiens) (UniProt Q8TDX7); conditions: at 0.1 µM
[19] = target: Serine/threonine-protein kinase Nek7 (Homo sapiens) (UniProt Q8TDX7); conditions: at 1 µM
[20] = target: T7, Serine/threonine-protein kinase Nek9 (Homo sapiens) (UniProt Q8TD19); conditions: at 0.1 µM;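 also: reported value is the mean percent inhibition of NEK9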
T7 sequence (whole entry): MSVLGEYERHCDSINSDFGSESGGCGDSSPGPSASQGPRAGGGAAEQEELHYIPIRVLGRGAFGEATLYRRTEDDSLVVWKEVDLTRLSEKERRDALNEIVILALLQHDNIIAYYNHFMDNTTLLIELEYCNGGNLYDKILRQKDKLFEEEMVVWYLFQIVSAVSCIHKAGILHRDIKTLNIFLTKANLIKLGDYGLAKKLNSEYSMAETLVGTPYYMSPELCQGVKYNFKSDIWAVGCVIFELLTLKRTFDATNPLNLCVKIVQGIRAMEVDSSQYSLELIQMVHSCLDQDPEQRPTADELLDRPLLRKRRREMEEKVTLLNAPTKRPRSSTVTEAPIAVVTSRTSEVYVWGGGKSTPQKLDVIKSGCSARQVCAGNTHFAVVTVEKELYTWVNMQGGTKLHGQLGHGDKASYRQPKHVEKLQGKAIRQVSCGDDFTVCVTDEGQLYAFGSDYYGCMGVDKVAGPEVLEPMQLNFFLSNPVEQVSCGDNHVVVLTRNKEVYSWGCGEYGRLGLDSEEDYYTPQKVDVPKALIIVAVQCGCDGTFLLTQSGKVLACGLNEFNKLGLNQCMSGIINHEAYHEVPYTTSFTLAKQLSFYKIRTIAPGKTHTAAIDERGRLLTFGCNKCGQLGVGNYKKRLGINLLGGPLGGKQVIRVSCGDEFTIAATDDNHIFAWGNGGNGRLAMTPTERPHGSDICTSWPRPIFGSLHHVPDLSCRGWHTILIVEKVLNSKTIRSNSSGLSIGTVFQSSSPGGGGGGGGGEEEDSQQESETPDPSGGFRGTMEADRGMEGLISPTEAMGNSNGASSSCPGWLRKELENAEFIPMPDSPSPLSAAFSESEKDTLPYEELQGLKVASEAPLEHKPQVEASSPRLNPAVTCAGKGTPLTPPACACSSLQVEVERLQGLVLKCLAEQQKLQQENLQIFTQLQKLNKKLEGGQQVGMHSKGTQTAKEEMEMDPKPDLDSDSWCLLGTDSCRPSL

Chain of Serine/threonine-protein kinase Nek6 (Homo sapiens) (Q9HC98 whole entry): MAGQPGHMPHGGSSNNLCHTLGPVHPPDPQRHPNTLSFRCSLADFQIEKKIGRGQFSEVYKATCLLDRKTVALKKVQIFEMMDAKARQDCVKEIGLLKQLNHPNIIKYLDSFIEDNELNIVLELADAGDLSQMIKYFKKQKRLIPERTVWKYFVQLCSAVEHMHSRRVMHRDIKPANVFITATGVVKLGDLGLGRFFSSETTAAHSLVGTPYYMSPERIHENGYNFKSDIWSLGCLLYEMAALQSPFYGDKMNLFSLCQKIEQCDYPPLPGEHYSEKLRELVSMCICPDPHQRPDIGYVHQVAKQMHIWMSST
Chain of Casein kinase II subunit alpha (Homo sapiens) (P68400 whole entry, looked up): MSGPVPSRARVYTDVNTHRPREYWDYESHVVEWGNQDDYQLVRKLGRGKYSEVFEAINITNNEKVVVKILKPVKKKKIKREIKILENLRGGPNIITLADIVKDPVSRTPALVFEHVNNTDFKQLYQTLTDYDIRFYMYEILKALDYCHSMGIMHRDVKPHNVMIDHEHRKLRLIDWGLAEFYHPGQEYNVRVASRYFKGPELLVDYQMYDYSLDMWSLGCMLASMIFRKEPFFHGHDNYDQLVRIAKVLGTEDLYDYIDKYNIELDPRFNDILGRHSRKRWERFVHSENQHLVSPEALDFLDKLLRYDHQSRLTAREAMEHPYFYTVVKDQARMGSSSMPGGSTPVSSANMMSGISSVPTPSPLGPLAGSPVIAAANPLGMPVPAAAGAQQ
Chain of Serine/threonine-protein kinase Nek7 (Homo sapiens) (Q8TDX7 whole entry, looked up): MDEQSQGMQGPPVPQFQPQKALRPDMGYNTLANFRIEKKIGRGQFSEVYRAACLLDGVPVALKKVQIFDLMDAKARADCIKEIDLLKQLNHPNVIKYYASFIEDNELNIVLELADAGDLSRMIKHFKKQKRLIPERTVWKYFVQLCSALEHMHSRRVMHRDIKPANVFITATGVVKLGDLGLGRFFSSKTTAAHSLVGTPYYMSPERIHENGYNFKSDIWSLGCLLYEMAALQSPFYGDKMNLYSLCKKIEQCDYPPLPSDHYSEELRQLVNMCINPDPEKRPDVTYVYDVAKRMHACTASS
Chain of Sphingosine kinase 1 (Homo sapiens) (Q9NYA1 whole entry): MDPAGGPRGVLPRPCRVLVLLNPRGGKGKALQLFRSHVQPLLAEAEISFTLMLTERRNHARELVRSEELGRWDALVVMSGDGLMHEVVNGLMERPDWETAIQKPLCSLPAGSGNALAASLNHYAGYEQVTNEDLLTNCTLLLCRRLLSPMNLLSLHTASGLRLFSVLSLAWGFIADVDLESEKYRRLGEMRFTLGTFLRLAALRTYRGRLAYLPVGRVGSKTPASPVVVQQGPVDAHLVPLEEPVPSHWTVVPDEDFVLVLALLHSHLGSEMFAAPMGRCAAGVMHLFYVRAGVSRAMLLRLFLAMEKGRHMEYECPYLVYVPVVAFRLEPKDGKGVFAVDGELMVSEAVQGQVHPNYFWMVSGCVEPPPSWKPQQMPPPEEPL

SMILES: CCCN1CCC=C(c2ccc(Nc3nc(Nc4ccccc4C(N)=O)c4cc[nH]c4n3)c(C)c2)C1
- inhibition [1]: 1.28%
- inhibition [2]: -1.02%
- inhibition [3]: 0.04%
- inhibition [4]: 33.7%
- inhibition [5]: 72%
- inhibition [6]: 13.6%
- inhibition [7]: 16%
- inhibition [8]: 5.1%
- inhibition [9]: 8.74%
- inhibition [10]: 9.65%
- inhibition [11]: 10.3%
- inhibition [12]: 3.93%
- inhibition [13]: 8.78%
- inhibition [14]: 6.91%
- inhibition [15]: 7.52%
- inhibition [16]: 0.8%
- inhibition [17]: 5.18%
- inhibition [18]: 4.64%
- inhibition [19]: 14%
- inhibition [20]: 7.78%
